Each structure is given as a SMILES string. In all, about 190,000 compounds went through this assay and about 220 (0.12%) were called active. Inconclusive results (about 2%) are left out. Many of the other results were omitted from the sample, so actives are more common in it than they were. A number with no mark means an inactive call.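 The calls were made as follows: active = GTP binding at least 20 percentage points away from the 100% baseline, in either direction, so actives lie on both sides; inconclusive = Compound likely fluorescent itself, or too few beads counted; inactive = the rest.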

This test has as its target Ras-related C3 botulinum toxin substrate 1 (Homo sapiens) (UniProt P63000). Description: activated Rac1 mutant nucleotide binding changes – biochemical, bead-based flow cytometry, multiplex, fluorescent GTP, primary screen (AID 764). As to conditions: GST-Rac1 activated beads, at 10 µM, actives lie on both sides, 100% means binding = to untreated wells.
Take `CCN(CC)CCNC(=O)c1ccc(NC(=O)c2c(F)cccc2Cl)cc1`: the percent activity (GTP binding) is 99%.
As for `O=C(O)CCN(Cc1ccccc1)S(=O)(=O)c1c(Cl)cccc1Cl`, the figure is 95%.
As for `COc1ccc(N2CCN(C(=O)CCSCc3ccccc3F)CC2)cc1`, the figure is 92%; as for `CCOC(=O)c1sc(/N=C/C2=C(O)CC(C)(C)CC2=O)c(C(=O)OCC)c1C`, 95%; as for `COC(=O)C(NS(=O)(=O)c1ccc(F)cc1)c1ccccc1` (centres undefined), 96%.
To `CCN(CC)P(=O)(Nc1ccc(SC(F)F)cc1)c1ccc(N(C)C)cc1NC(=O)c1ccco1` (centres undefined) belongs 92%.
Take `Cc1c(Cl)c([N+](=O)[O-])nn1CC(=O)NCC1CCCO1` (centres undefined): the percent activity (GTP binding) was 96%.
Regarding `Cc1ccc(CN(Cc2cccnc2)C(=S)Nc2cc(Cl)ccc2C)cc1`, the percent activity (GTP binding) was 95%.
As for `O=C(C1CC1)N1N=C2CCCCC2C1(O)C(F)(F)F` (centres undefined), the figure is 96%; as for `Cn1c(CCC(=O)OCC(=O)NCc2ccccc2Cl)nc(=O)c2ccccc21`, 95%.
With `O=C(CCNC(=O)Cn1ccc2ccccc2c1=O)NCCC1=CCCCC1`, the percent activity (GTP binding) is 101%.
With `Cn1cc(Cl)c(C(=O)NNC(=S)Nc2cccc(Cl)c2)n1`, the percent activity (GTP binding) is 91%.
To `CC(=O)Nc1ccc(Sc2ccccc2C(=O)N2CCCC2)cn1` belongs 98%; to `C1CC1Cc1noc(CN2CCN(CC3CC3)CC2)n1`, 94%; to `CC(=O)c1c(-c2ccccc2)c2ccccc2[nH]c1=O`, 96%.
As to `Cc1ccc(NC(=S)NC(=O)c2ccc(-c3ccccc3)cc2)c(C)c1`, the percent activity (GTP binding) was 92%.
To `O=C(CN1CCN(C/C=C/c2ccccc2)CC1)Nc1ccc(F)cc1F` belongs 93%; to `O=S(=O)(NCCc1ccc(F)cc1)c1cccc2cccnc12`, 96%; to `CSc1nsc(SC)c1NC(=O)OC1CCCCC1`, 33% (active).
Take `CN(C)C(=O)c1cccn(Cc2cccc(C(F)(F)F)c2)c1=O`: the percent activity (GTP binding) was 94%.
As for `C=CCN(CC=C)S(=O)(=O)c1ccc(C(=O)Nc2nc3c(s2)CCc2ccccc2-3)cc1`, the figure is 54% (active); as for `CCN1CCc2nc(NC(=O)c3cc(F)c(F)cc3Cl)sc2C1`, 95%; as for `CCCC(=O)NC(=S)Nc1ccc(CN2CCOCC2)cc1`, 95%.
As to `COc1cccc(CC(=O)N2CCCC(CCC(=O)N3CCN(c4ccccn4)CC3)C2)c1` (centres undefined), the percent activity (GTP binding) was 96%.
`Cn1cnnc1SCC(=O)NNC(=O)COc1ccc(Br)cc1`: the percent activity (GTP binding) was 98%.
As for `CC(C)Oc1ccccc1C(=O)NC(CO)C(=O)O` (centres undefined), the figure is 96%.
To `CC(CC(=O)C1C(C)C=CCC1(C)C)NNC(N)=O` (centres undefined) belongs 95%.
To `CCOC(=O)CNC(=O)/C(=C\c1ccc(F)cc1)NC(=O)c1ccccc1` belongs 95%.
As to `CC(C)(C)NC(=O)NC(=O)COC(=O)C1(C)CC1(Cl)Cl` (centres undefined), the percent activity (GTP binding) was 97%.
To `Cc1nnc(CN(C)Cc2cn[nH]c2-c2ccc(-c3ccccc3)cc2)o1` belongs 97%; to `C/C(N)=C(/C#N)C(=O)COC(=O)C1CCN(C(=O)c2ccc(Cl)cc2)CC1`, 97%; to `CCOC(=O)c1c(C)[nH]c(C2=NNC(=NC(C)COC)SC2)c1C` (centres undefined), 97%.
As to `Cc1cc(C(=O)Cn2cnc3cc([N+](=O)[O-])ccc3c2=O)c(C)n1CC1CCCO1` (centres undefined), the percent activity (GTP binding) was 90%.
Regarding `O=C(CC1CCCCC1)NCc1ccco1`, the percent activity (GTP binding) was 92%.
To `CCN(C(=O)Cc1nc(N)n[nH]1)C1(C(=O)Nc2ccccc2)CCCCC1` belongs 97%.
As for `COCCN(CCOC)S(=O)(=O)c1ccc(C(=O)Nc2nc3c(s2)CCc2ccccc2-3)cc1`, the figure is 100%.
To `COc1cccc(CNn2cn[nH]c2=S)c1OCc1ccccc1` belongs 95%; to `Cc1[nH]c2ccccc2c1/C=C(/C#N)C(=O)NC(C)C`, 95%; to `Cc1ccc(Nc2c(F)c(F)c(F)c(F)c2C(=O)O)c(C)c1`, 139% [activator] (active).
For the compound `CCNC(=O)c1ccc(OCC(=O)Nc2ccc(F)cc2)c(OC)c1`, the percent activity (GTP binding) is 94%.
Take `CCN(CC)S(=O)(=O)c1ccc(N2CCOCC2)c(NC(=O)C2COc3ccccc3O2)c1` (centres undefined): the percent activity (GTP binding) was 97%.
As for `COc1cc(/C=N/NC(=S)Nc2cccnc2)cc(OC)c1O`, the percent activity (GTP binding) is 89%.
As for `COc1c(F)c(F)c(C(=O)O)c(Nc2ccccc2C)c1F`, the figure is 97%; as for `O=C(CN1CCSCC1)N/N=C/c1ccc(Cl)cc1`, 95%; as for `COc1cccc(CNC(=O)CCC2CCCN(C(=O)c3ccoc3C)C2)c1` (centres undefined), 95%.
As for `COC(=O)C1=C(C)N(C)C(=O)NC1c1ccc([N+](=O)[O-])o1` (centres undefined), the figure is 93%; as for `COc1ccc(N2C(=O)CC(Nc3ccc(F)cc3)C2=O)c([N+](=O)[O-])c1` (centres undefined), 93%; as for `N=C1C(c2nc3ccccc3s2)=C(O)CN1NC(=O)c1ccc([N+](=O)[O-])cc1`, 84%.
Turning to `Cc1cc(C(=O)CC#N)c(C)n1-c1c(C)n(C)n(-c2ccccc2)c1=O`, the percent activity (GTP binding) was 96%.
As for `NC(=O)C1CCN(C(=O)COc2cccc3cccnc23)CC1`, the percent activity (GTP binding) is 95%.
To `C=CCn1c(CNC(=O)c2ccco2)nnc1SCC(=O)c1ccc(OC)cc1` belongs 97%; to `COC(=O)CN1C(=O)N/C(=C/c2ccc(OC)c(C)c2OC)C1=O`, 96%.
As for `CCOc1ccc(CCN2C(=O)c3cccnc3C2=O)cc1OCC`, the figure is 97%.
To `Cn1cccc1/C=C1\SC(=O)N(CC(=O)Nc2ccc(F)cc2)C1=O` belongs 95%; to `Cc1ccc(SC(CC(=O)c2ccc(C(C)(C)C)cc2)C(=O)O)cc1` (centres undefined), 74% (active); to `CCOC(=O)C(=Cc1ccccc1OC)C(=O)OCC`, 89%.
On to `O=C(/C=C\c1cn(-c2ccccc2)nc1-c1cccs1)N1CCOCC1`, for which the percent activity (GTP binding) was 103%.
Consider `CCOC(=O)/C(=N\Nc1ccccc1[N+](=O)[O-])c1csc(Nc2ccccc2)n1`, for which the percent activity (GTP binding) was 91%.
To `CC(C)N(C(=O)CSc1nc(COc2ccccc2)nc2ccccc12)C(C)C` belongs 93%; to `Cc1cnc(C(=O)OCC(=O)N2CCc3ccccc32)cn1`, 96%; to `CN(C)S(=O)(=O)Oc1ccccc1C(=O)Nc1ccccc1Cl`, 99%.
To `C/C=C/c1ccc(OCC(O)CN2CCCCCCC2)c(OC)c1` (centres undefined) belongs 96%.
To `O=C(O)/C=C/c1cn(-c2ccccc2)nc1-c1cccs1` belongs 89%.
On to `O=C(CSc1ccc(-c2ccco2)nn1)NCc1ccc2c(c1)OCO2`, for which the percent activity (GTP binding) was 96%.
